About 980 (70%) of roughly 1,400 compounds were called active. Another 16% or so got no clear call; they are omitted. Calls follow the shape of the full dose curve. So high a share suggests a set chosen from earlier hits. Only a sample is shown.
assay: Natriuretic polypeptide receptor (hNpr1) antagonism - Counterscreen GloSensor control cell line; details: HEK293 GloSensor cGMP, SNP-stimulated, luminescence; series mostly up to 57.6 µM; also: nearly all actives have a fitted effect of over 70% in size
Protocol: cGMP production was measured using a circular permutated firefly luciferase (FLuc) enzyme functionally linked to the cGMP binding domain of human phosphodiesterase 5 (GloSensor technology pGS-40F, (Fan, F. et al. 2008). The cGMP-sensor was expressed in human embryonic kidney 293 (HEK-293) cells and FLuc activity was measured after stimulation with the NO-donor sodium nitroprusside (SNP). SNP activates the endogenously expressed soluble guanylyl cyclase (GC) producing cGMP which then binds to the GloSensor resulting in FLuc activation, the enzymatic activity of which can be measured as bioluminescence with addition of luciferin substrate. F. Fan, B. F. Binkowski, B. L. Butler, P. F. Stecha, M. K. Lewis, K. V. Wood, Novel genetically encoded biosensors using firefly luciferase. ACS Chem Biol 3, 346-351 (2008).
PROTOCOL TABLE (as described by Inglese J, Shamu CE and Guy RK. 2007) SEQUENCE No. (e.g., 1, 2, 3, etc.); PARAMETER (e.g., Cells, Incubation, Reagent, etc.); VALUE and DESCRIPTION. 1. Cells. Seed 1500 HEK293 cGMP-sensor cells per well in 4uL into Greiner 1536-well white/solid bottom high base, TC plates. 2. Incubation. Incubate plated cells at 37C in 5% CO2, 95% RH overnight. 3. Reagent. Add 1uL per well GloSensor reagent from Promega (2% final concentration) or CO2 independent media vehicle control to respective columns of Greiner 1536-well plates. 4. Incubation. Incubate plated cells at room temperature for 2 h, protect from light. 5. Compounds. Library compounds and DMSO vehicle control added at 23nL per well, transferred by Pin Tool. 6. Incubation. Incubate plated cells for 30 min. at room temperature, protect from light. 7. Detector. GloSensor baseline pre-read luminescence measured using CCD-based camera (Viewlux). 8. Compound. Add 1uL of sodium nitroprusside (SNP) to 50 uM final concentration to stimulate soluble guanylyl cyclase (GC) or CO2 independent media as vehicle control. 9. Incubation. Incubate treated cells at room temperature for 20 min., protect from light. 10. Detector. GloSensor post-SNP luminescence measured using CCD-based camera (Viewlux). NOTES (numbers refer to Sequence numbers above; values are from representative experiments) 1. HEK293 cells expressing GIP/pGS-40F were grown to 85-95% confluence (48-72 h) in T175 culture flasks (CO2 independent media supplemented with 10% FBS, 1% Pen/Strep antibiotics, and 1 ug/mL puromycin). Trypsinize and harvest cells from T175 culture flasks and filter through 40 um cell strainer. Cells counted with Invitrogen Countess (30,000,000 - 50,000,000 cells/flask). Cells diluted to a final concentration of 375 cells/uL in CO2 independent media and a Millipore multidrop used to dispense 1500 cells per well (4uL/well) into 13 1536-well Greiner White/Solid bottom, high base tissue-culture treated (TC) plates and one Aurora 1536-well Black/Clear bottom, low base, TC plate (for visual inspection of cell health throughout the duration of the assay). 2. Cells incubated for 24 h. at 37C in 95% RH incubator with metal lid having gas-exchange holes. 3. Prepare GloSensor Reagent (Promega): Reconstitute GloSensor luciferase substrate by adding 8.2mL Hepes buffer to 250mg substrate, mix well, protect from light and stored at -80C. Prepare a fresh 12% GloSensor solution in CO2 independent supplemented plating media (see above). Mix well and store at ambient temperature, protected from light. 1uL 12% GloSensor Luciferase Reagent added (2% final concentration) to respective columns of 13 x 1536-well Greiner plate with BioRaptr, 1uL CO2 independent plating media added to respective columns as vehicle control with BioRaptr. 4. Cells incubated for 2 h. at ambient temperature, protected from light with metal lid having gas-exchange holes. 5. 23nL of library compounds or DMSO vehicle control transferred to 13 Greiner white/solid bottom high base, TC plates in 11 interplate 1:3 titrations (see Yasgar, A. et al. 2008) with Pintool. 6. […]
Potency is read from the fitted curve at half-maximal effect.

SMILES	Potency
CCC(CC)c1cc([C@H]2CN3CC[C@H]2C[C@@H]3CNC(=O)NCc2ccccc2)nc(-c2ccncc2)n1	inactive
COc1cc2c(cc1Oc1cccc(N(C)C)c1)NC(=O)C21CCN(CCC(C)C)CC1	31.4 µM (active)
COc1cc2c(cc1OCc1ccncc1)NC(=O)C21CCN(c2ncc(F)cn2)CC1	44.4 µM (active)
CCC(CC)c1cc([C@H]2CN3CC[C@H]2C[C@@H]3CNS(=O)(=O)Cc2ccccc2)nc(-c2ccncc2)n1	inactive
CCC(CC)c1cc([C@H]2CN3CC[C@H]2C[C@@H]3CNS(=O)(=O)c2ccccc2C#N)nc(-c2ccncc2)n1	inactive
COc1cc2c(cc1Oc1cccc(N(C)C)c1)NC(=O)C21CCN(Cc2ccccn2)CC1	19.3 µM (active)
COc1cc2c(cc1Oc1cccc(N(C)C)c1)NC(=O)C21CCN(c2cnccn2)CC1	21.7 µM (active)
